# Measured values from the supplement of paper PMC8975748.
# Structures can show the parent of a compound that is named as a salt. ± gives the standard deviation of the averaged measurements.
# Tests used:
# [1] = test system: Saccharomyces cerevisiae BY4741 SeMeCo community; assay: mean cell size (pixel area) (pixels); higher = larger cells; settings: 10 µM; 24 h; SM minimal medium
# Method in brief: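 In this assay, mean cell pixel area per well was obtained from automated confocal images of paraformaldehyde-fixed yeast analysed in Harmony. The cells were a Saccharomyces cerevisiae BY4741 community with four plasmids, each complementing one auxotrophy and carrying a fluorescent marker, grown for 24 h in SM medium with drug at a final 10 µM in 384-well plates. Values are averaged across 3 replicates. Same SeMeCo high-content imaging drug screen: Selleck FDA-approved drugs at 10 µM, 24 h in SM medium, 384-well plates, 3 replicates.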
# [2] = test system: Saccharomyces cerevisiae BY4741 SeMeCo community; assay: z-score of prototroph abundance vs DMSO median; higher = larger share of this subpopulation than in DMSO controls; settings: 10 µM; 24 h; SM minimal medium; subpopulation (auxotrophy): Prototroph
# Method in brief: (§1)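 Four plasmids, each restoring a single auxotrophy and encoding a distinct fluorescent protein, were carried by a Saccharomyces cerevisiae BY4741 community. After overnight growth to OD600 1.0 and dilution to 0.3, 70 µl per well was grown for 24 h in minimal SM medium on 384-well plates acoustically predosed with library drugs at 10 µM final. Following paraformaldehyde fixation, automated confocal microscopy was used, with single-auxotroph fluorescent strains defining thresholds and autofluorescence correction. Subpopulation abundance was then scored as a z-score against the vehicle-well median.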
# [3] = test system: Saccharomyces cerevisiae BY4741 SeMeCo community; assay: z-score of subpopulation abundance vs DMSO median, subpopulation auxotrophic for M; higher = larger share of this subpopulation than in DMSO controls; settings: 10 µM; 24 h; SM minimal medium; subpopulation (auxotrophy): M
# Method in brief: as §1
# [4] = test system: Saccharomyces cerevisiae BY4741 SeMeCo community; assay: z-score of subpopulation abundance vs DMSO median, subpopulation auxotrophic for U; higher = larger share of this subpopulation than in DMSO controls; settings: 10 µM; 24 h; SM minimal medium; subpopulation (auxotrophy): U
# Method in brief: as §1
# [5] = test system: Saccharomyces cerevisiae BY4741 SeMeCo community; assay: z-score of subpopulation abundance vs DMSO median, subpopulation auxotrophic for H; higher = larger share of this subpopulation than in DMSO controls; settings: 10 µM; 24 h; SM minimal medium; subpopulation (auxotrophy): H
# Method in brief: as §1
# [6] = test system: Saccharomyces cerevisiae BY4741 SeMeCo community; assay: z-score of subpopulation abundance vs DMSO median, subpopulation auxotrophic for LU; higher = larger share of this subpopulation than in DMSO controls; settings: 10 µM; 24 h; SM minimal medium; subpopulation (auxotrophy): LU
# Method in brief: as §1
# [7] = test system: Saccharomyces cerevisiae BY4741 SeMeCo community; assay: z-score of subpopulation abundance vs DMSO median, subpopulation auxotrophic for LM; higher = larger share of this subpopulation than in DMSO controls; settings: 10 µM; 24 h; SM minimal medium; subpopulation (auxotrophy): LM
# Method in brief: as §1
# [8] = test system: Saccharomyces cerevisiae BY4741 SeMeCo community; assay: z-score of subpopulation abundance vs DMSO median, subpopulation auxotrophic for HM; higher = larger share of this subpopulation than in DMSO controls; settings: 10 µM; 24 h; SM minimal medium; subpopulation (auxotrophy): HM
# Method in brief: as §1
# [9] = test system: Saccharomyces cerevisiae BY4741 SeMeCo community; assay: z-score of subpopulation abundance vs DMSO median, subpopulation auxotrophic for HU; higher = larger share of this subpopulation than in DMSO controls; settings: 10 µM; 24 h; SM minimal medium; subpopulation (auxotrophy): HU
# Method in brief: as §1
# [10] = test system: Saccharomyces cerevisiae BY4741 SeMeCo community; assay: z-score of subpopulation abundance vs DMSO median, subpopulation auxotrophic for UM; higher = larger share of this subpopulation than in DMSO controls; settings: 10 µM; 24 h; SM minimal medium; subpopulation (auxotrophy): UM
# Method in brief: as §1
# [11] = test system: Saccharomyces cerevisiae BY4741 SeMeCo community; assay: z-score of subpopulation abundance vs DMSO median, subpopulation auxotrophic for HLU; higher = larger share of this subpopulation than in DMSO controls; settings: 10 µM; 24 h; SM minimal medium; subpopulation (auxotrophy): HLU
# Method in brief: as §1
# [12] = test system: Saccharomyces cerevisiae BY4741 SeMeCo community; assay: z-score of subpopulation abundance vs DMSO median, subpopulation auxotrophic for HLM; higher = larger share of this subpopulation than in DMSO controls; settings: 10 µM; 24 h; SM minimal medium; subpopulation (auxotrophy): HLM
# Method in brief: as §1
# [13] = test system: Saccharomyces cerevisiae BY4741 SeMeCo community; assay: z-score of subpopulation abundance vs DMSO median, subpopulation auxotrophic for HUM; higher = larger share of this subpopulation than in DMSO controls; settings: 10 µM; 24 h; SM minimal medium; subpopulation (auxotrophy): HUM
# Method in brief: as §1
# [14] = test system: Saccharomyces cerevisiae BY4741 SeMeCo community; assay: z-score of subpopulation abundance vs DMSO median, subpopulation auxotrophic for LUM; higher = larger share of this subpopulation than in DMSO controls; settings: 10 µM; 24 h; SM minimal medium; subpopulation (auxotrophy): LUM
# Method in brief: as §1
# [15] = test system: Saccharomyces cerevisiae BY4741 SeMeCo community; assay: z-score of subpopulation abundance vs DMSO median, subpopulation auxotrophic for HLUM; higher = larger share of this subpopulation than in DMSO controls; settings: 10 µM; 24 h; SM minimal medium; subpopulation (auxotrophy): HLUM
# Method in brief: as §1
# [16] = test system: Saccharomyces cerevisiae BY4741 SeMeCo community; assay: z-score of subpopulation abundance vs DMSO median, subpopulation auxotrophic for HL; higher = larger share of this subpopulation than in DMSO controls; settings: 10 µM; 24 h; SM minimal medium; subpopulation (auxotrophy): HL
# Method in brief: as §1
SMILES,mean cell size [1],z-score of prototroph abundance [2],z-score of subpopulation abundance [3],z-score of subpopulation abundance [4],z-score of subpopulation abundance [5],z-score of subpopulation abundance [6],z-score of subpopulation abundance [7],z-score of subpopulation abundance [8],z-score of subpopulation abundance [9],z-score of subpopulation abundance [10],z-score of subpopulation abundance [11],z-score of subpopulation abundance [12],z-score of subpopulation abundance [13],z-score of subpopulation abundance [14],z-score of subpopulation abundance [15],z-score of subpopulation abundance [16]
CCc1nn(CCCN2CCN(c3cccc(Cl)c3)CC2)c(=O)n1CCOc1ccccc1 [Nefazodone hydrochloride],12.38 ± 0.1,-1.27,-0.42,-0.01,2.06,0.49,-0.3,0.55,0.21,-0.31,0.16,0.6,-0.23,0.49,0.44,
NS(=O)(=O)Cc1noc2ccccc12 [Zonisamide],12.4 ± 0.24,-0.82,0.41,-0.42,0.46,0.73,1.13,0.69,-0.35,-0.04,1.02,1.38,0.45,1.7,,0.85
COc1cc([C@@H]2c3cc4c(cc3[C@@H](O[C@@H]3O[C@@H]5CO[C@@H](c6cccs6)O[C@H]5[C@H](O)[C@H]3O)[C@H]3COC(=O)[C@H]23)OCO4)cc(OC)c1O [Teniposide],12.5 ± 0.04,-1.62,1.05,0.19,0.91,0.76,1.46,,1.34,0.67,2.62,1,1.08,1.42,0.55,1.18
CN(C)CCCN1c2ccccc2Sc2ccccc21 [Promazine hydrochloride],,0.19,0.15,0.34,-0.82,0.52,-0.08,-0.18,-0.69,,0.06,0.41,0.07,0.25,0.6,-0.82
CC(C)[C@H](N)C(=O)OCC(CO)OCn1cnc2c(=O)[nH]c(N)nc21 (stereo partly specified) [Valganciclovir HCl],12.7 ± 0.14,0.56,-0.49,-0.54,0.09,-0.94,-0.45,-0.64,-0.15,,-0.52,0.99,-0.56,0.07,,-0.43
Cc1cc(C)nc(NS(=O)(=O)c2ccc(N)cc2)n1 [Sulfamethazine],12.5 ± 0.25,0,0.92,-0.82,0.21,-0.83,0.84,,-0.43,,0.31,0.59,-0.1,-0.16,0.42,-0.28
COc1ccc(CN2CCN(C(c3ccc(F)cc3)c3ccc(F)cc3)CC2)c(OC)c1OC [Lomerizine 2HCl],12.443 ± 0.0032,,-0.52,0.28,-0.09,-0.08,0.33,0.78,0.22,-0.33,0.88,0.32,-0.52,,,0.04
CN(C)[C@@H]1C(=O)C(C(N)=O)=C(O)[C@@]2(O)C(=O)C3=C(O)c4c(O)ccc(Cl)c4[C@@H](O)[C@H]3C[C@@H]12 [Demeclocycline HCl],,0.9,-1.78,,0.67,-0.08,-0.4,-1,-0.34,-0.64,-0.4,-0.17,-1,-0.57,-0.17,
COc1ccc(C2CNC(=O)C2)cc1OC1CCCC1 (stereo unspecified) [Rolipram],12.4 ± 0.3,0.66,0.33,-0.09,-0.68,-0.29,0.28,-0.73,-0.85,-0.35,-0.57,-1.22,-0.22,-0.59,-0.71,
CN1CCN(CCCN2c3ccccc3Sc3ccc(C(F)(F)F)cc32)CC1 [Trifluoperazine 2HCl],12.1 ± 0.41,0.01,-0.02,0.38,-0.58,-0.4,-0.04,0.33,0.54,0.11,-0.24,-0.79,0.42,0,-0.04,
NC(CO)(CO)CO [Trometamol],12.2 ± 0.18,-0.35,0.08,0.6,-0.42,0.36,-0.62,-0.48,0.55,0.88,-0.13,-0.69,-0.08,0.42,-0.35,
C[C@@H]1CN(c2c(F)c(N)c3c(=O)c(C(=O)O)cn(C4CC4)c3c2F)C[C@H](C)N1 [Sparfloxacin],12.38 ± 0.094,,-0.53,-0.2,-0.34,-0.36,0.37,-0.01,-0.11,-0.25,-0.1,-0.79,-0.04,-0.41,-0.92,
O=C1OC(CN2CCOCC2)CN1/N=C/c1ccc([N+](=O)[O-])o1 (stereo unspecified) [Furaltadone HCl],,0.34,0.83,0.25,-0.56,-0.14,-0.57,,-0.63,0.47,-0.79,-0.4,-0.1,-0.33,-0.39,-0.67
CC1=CC[C@@](O)(C(C)C)CC1 [Terpinen-4-ol],,-0.41,-1.02,0.8,-0.04,0.74,-0.03,-0.39,0.31,0.26,0.05,0.54,-0.35,0.2,0.81,-0.57
